# In the library only some 19% were active in any assay of this set; here they are far more common.
# TDP1 cell CPT – DT40-hTDP1 cell growth loss with CPT; Potency, µM (doses to about 46.2 µM), without a hit: at the highest dose activity change, negative = growth inhibition, hits mostly inhibitors; chicken DT40 Tdp1-/-;hTDP1 cells + 20 nM CPT, ATP luminescence, 48 h; hit rate 12% among 420,000; note: potency is the fitted concentration of half-maximal effect; nearly all actives have a fitted effect of over 55% in size
#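 Chicken DT40 Tdp1-/- cells complemented with human TDP1, 400 cells/well, exposed to compounds plus 20 nM camptothecin for at least 48 h at 37 C; viability read as ATP content by CellTiter-Glo luminescence.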
# HT1080NT lethal – kills 2HG-producing HT-1080-NT fibrosarcoma cells; hit rate 1.6% among 360,000; HT-1080-NT fibrosarcoma viability, CellTiter-Glo ATP luminescence, 48 h; Potency, µM (titrated, usually from 46.1 µM), inactives show at the top dose activity, negative = less viability, usual class: cytotoxic; AID 686970;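 note: NT is the 2HG producing partner of a matched IDH1 knockdown line; potency is the fitted concentration of half-maximal effect; 0% = DMSO-treated cells and -100% = media-only wells without cells; nearly all actives have a fitted effect of over 55% in size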
#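 750 cells/well, RPMI + 5% FBS; 2 h settle, compound pin-transfer, 48 h at 37 degrees C. CellTiter-Glo 10 min RT, luminescence. Normalized to DMSO and media-only wells.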
# IL-1B inflam inh – inhibitors of inflammasome signaling (IL-1 beta secretion). THP-1 LPS/ATP IL-1B secretion, AlphaLISA, 16 h; active compounds read low. activity change, % at 57.5 µM. hit rate 4.7% among 360,000. AID 743279; in the data active = activity change below about -50%; inconclusive = mostly about -30% to -49%
#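 THP-1 cells pretreated 1 hr with compounds (up to 57.5 uM final), then stimulated with LPS (250 ng/mL final) plus ATP (1.25 mM final); secreted IL-1B measured by AlphaLISA after 16 hr, decreased signal indicating inhibition.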
# DT40 TDP1 no CPT – qHTS for Inhibitors of human tyrosyl-DNA phosphodiesterase 1 (TDP1): qHTS in cells in absence of CPT; AID 686978, 2013; Potency, µM (top dose mostly 46.2 µM), without a hit: at the top dose activity change, negative = growth inhibition, usual class: inhibitors; hit rate 15% among 420,000; DT40 Tdp1-/- hTDP1 cells, no CPT, ATP luminescence, 48 h; note: potency is the fitted concentration of half-maximal effect; nearly all actives have a fitted effect of over 55% in size
#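 Chicken DT40 Tdp1-/- cells stably complemented with human TDP1 were seeded at 400 cells/well with DMSO in place of 20 nM camptothecin. After compound pinning, cells grew at least 48 hr at 37 °C; viability read by CellTiter-Glo luminescence.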
# HT1080 IDH1KD tx – kills HT-1080 cells with IDH1 knockdown; HT-1080 IDH1 knockdown viability, ATP luminescence, 48 h; Potency, µM (doses to about 46.1 µM), for the others: at the highest dose activity, negative = toxicity, hits mostly cytotoxic; hit rate 2% among 360,000; AID 686971;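 note: potency is the fitted concentration of half-maximal effect; 0% = DMSO wells and -100% = cell-free medium wells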
#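 Assay cells: HT-1080 with IDH1 knockdown, 750 per well, RPMI/5% FBS. Exposure: 48 h at 37 °C following 2 h pre-incubation. Read: CellTiter-Glo luminescence; fitted concentration-response, curve class assigned.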
# The depositor's hits bear a star; ? = inconclusive; . = no result shown; [ ] = dose if it differs, or a comment. Unless noted, calls come from the whole dose curve; as a rule, active = well fitted curve in the direction sought with a large enough effect; inconclusive = small, poorly fitted or top-dose-only effect, or another doubt; inactive = no such curve, though single readings can be large; an effect the other way counts as inactive or inconclusive. Unless noted, % is set by controls: 0 for no effect and ±100 for the full control effect.
SMILES,TDP1 cell CPT,HT1080NT lethal,IL-1B inflam inh,DT40 TDP1 no CPT,HT1080 IDH1KD tx
COC(=O)c1c(NC(=O)c2ccc(S(=O)(=O)N3CCOCC3)cc2)sc2c1CCN(C)C2,?,?,-75*,?,?
COc1cccc(C(=O)Nc2ccccc2OC(F)(F)F)c1,-3%,22%,?,8%,14%
COc1ccc(N2CC(NC(=O)COc3cccc(C)c3)CC2=O)cc1OC (configuration not stated),-28%,.,.,21µM*,.
COC(=O)c1cc(C#N)c(NCc2ccccc2)nc1C,?,-12%,-6,16µM*,-24%
CCc1ccc(OCCSc2nc(-c3cccc(C)c3)nc3cc(=O)[nH]n23)cc1,23µM*,.,.,?,.
COC(=O)c1ccccc1NC(=O)CSc1nc(O)cc(=O)n1C1CCCC1,-27%,0%,-4,-12%,-2%
COC(=O)c1ccc(/C=C(\C#N)C(=O)NC(C)c2ccccc2)cc1 (configuration not stated),9.2µM*,?,-97*,10µM*,?
Cc1ccc(CNC(=O)c2c(-c3cccc(Br)c3)noc2C)o1,?,.,.,-13%,.
CCOc1ccc(NC(=O)CCc2c(C)nc3c(-c4ccccc4)c(C)nn3c2C)cc1,-17%,.,.,?,.
C#CCN(C[C@@H]1[C@@H](OC(=O)NCc2ccccc2F)[C@@H](OC(=O)NCc2ccccc2F)Cn2c(=O)ccc(=O)n21)S(=O)(=O)c1ccc(C)cc1,4.1µM*,6.5µM*,-111*,2.6µM*,6.5µM*
Nc1[nH]c(C(=O)c2ccccc2)c(-c2ccccc2C(F)(F)F)c1C(=O)NCc1ccc(F)cc1,0%,?,53,-20%,16%
CCc1ccc(OCC(=O)NC(C)C)cc1,7%,6%,-20,6%,21%
COC(=O)c1[nH]c2ccc(C)cc2c1NC(=O)CN1CCc2cc(OC)c(OC)cc2C1,16µM*,-10%,-12,23µM*,-11%
COc1ccc(CNC(=O)C2CCN(S(=O)(=O)c3ccc4c(c3)CC(C)N4C(C)=O)CC2)cc1 (configuration not stated),-11%,-17%,-76*,-23%,-9%
Cc1ccccc1NC(=O)Cn1c(O)c(N=NC(=O)c2ccccc2O)c2ccccc21,?,7%,0,5.8µM*,12%
Cc1cccc(C)c1NC(=O)C1(C)CN(S(C)(=O)=O)CC(=O)N1C1CC1 (configuration not stated),16%,-2%,40,3%,7%
CCOC(=O)c1[nH]c(C)c(C(=O)Nc2ccc(F)cc2)c1C,-11%,-16%,-5,1%,-9%
COc1ccc(C2C(C(=O)Nc3ccc(OC)c(OC)c3)c3ccccc3C(=O)N2C)cc1 (configuration not stated),3%,6%,69,-28%,-18%
CC1(C)CC2CC(C)(CN2S(=O)(=O)c2ccc(N)cc2)C1 (configuration not stated),?,-4%,-15,?,-1%
Cc1ccc(-c2nnc(N3CCN(C(=O)c4ccco4)CC3)c3ccccc23)cc1,21µM*,-2%,-63*,?,1%
Cc1ccccc1OCC(=O)Nc1ccc2c(c1)OCCO2,-21%,2%,0,?,4%
O=C1CCC(C(=O)Nc2cccc(Oc3ccccc3)c2)=NN1,?,4%,-19,4%,8%
CCOc1ccc(N2CC(C)Cn3c2nc2c3c(=O)n(CC(=O)O)c(=O)n2C)cc1 (configuration not stated),-22%,.,.,1%,.
COc1ccc(/C=C/C=C2\N=C(SC)SC2=O)cc1,23µM*,16%,-5,29µM*,25%
FC(F)(F)c1cccc(-c2nc3nc(Cl)c(Cl)nc3[nH]2)c1,7.3µM*,?,-18,2.1µM*,?
CCc1ccc(C2C(C#N)=C(N)C(C#N)(C#N)C3=CCC(C(C)(C)C)CC32)cc1 (configuration not stated),?,-12%,-58*,15µM*,-25%
CC(=O)Nc1nnc([N+](=O)[O-])s1,18µM*,-23%,7,18µM*,-2%
CC(=O)/C=C/c1ccccc1O,0%,-4%,-1,?,-9%
